According to PubChem BioAssay (NCI):
“And” between values parts separate entries of the source, which are not always exact repeats. Equal values may be shown once. This is part of a sample that, as a whole, favours compounds with a hit. Of some 83,000 tested, about 20% had one in any assay.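 For each line, cells grew in 96-well plates with the test compound present at a single concentration for 48 hours.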 The source made the active and inactive calls. Rule for the calls: active = growth percent below 10; inactive = the rest.

These compounds were tested on SK-MEL-5 melanoma (assay: NCI-60 one-dose screen, 48 h (100 = growth as untreated, 0 = no growth, -100 = all killed)). Conditions: 10 µM unless noted.
In the case of `C=CC(=O)N1CCN(c2ccc3nc4c(nc3c2C(F)(F)F)C(=O)c2ncccc2C4=O)CC1`, the growth was -98.6% (active). For `O=C(N/N=C/c1ccc(-c2cccc([N+](=O)[O-])c2)s1)c1[nH]c2ccc(Br)cc2c1-c1ccccc1`, the growth was 93.8% (inactive). In the case of `CCCCNc1ccc2c3c(cccc13)C(=O)N(NCC(O)COc1ccc3c(C)cc(=O)oc3c1)C2=O` (configuration not stated), the growth was 77.9% (inactive). In the case of `CC(=O)Nc1cccc(-n2c(COc3ccc(Br)cc3)nc3ccccc32)c1`, the growth was 90.3% (inactive) and 103% (inactive). `CC(=O)c1c2c(c3ccc4c5ccccc5ccc4n13)C(=O)c1ccccc1C2=O` was tested, and the growth was 63.7% (inactive). In the case of `CC1=NN(C2=NC(=O)C(CC(=O)Nc3ccccc3C(F)(F)F)S2)C(c2ccc(N(C)C)cc2)C1` (configuration not stated), the growth was 43.4% (inactive). In the case of `Cc1ccc(C2CC(c3ccc(NC(=O)Nc4ccccc4)cc3)=NN2c2ccc(S(C)(=O)=O)cc2)cc1` (configuration not stated), the growth was -99.9% (active). With `O=C(CSc1nc2sc3c(c2c(=O)n1-c1ccc(Cl)cc1)CCCC3)N/N=C/C=C/c1ccccc1` the growth was -95.2% (active). `O=C(COc1ccc(/C=C2/C(=O)Nc3ccc(Cl)cc32)cc1)Nc1ccc(Br)cc1` was tested, and the growth was -14.8% (active). For `CC(C)(C)OC(=O)N1CCC2(CC1)Oc1ccccc1[C@H]1CC(c3ccc(Br)cc3)=NN12`, the growth was 76.2% (inactive). For `N#Cc1c(-c2ccc(F)cc2)nc(SCc2ccc(F)cc2)nc1N1CCNCC1`, the growth was -67.4% (active). For `Cc1ccc(/C=C/C(=O)c2ccc(S(=O)(=O)NCCNc3nc(N(C)C)nc(N4CCOCC4)n3)cc2)cc1`, the growth was 89% (inactive).
